Records with an inconclusive call do not appear. Unmarked numbers belong to inactive results. Calls of active or inactive are those of the source. Calls follow the shape of the dose curve; as a rule, active = well fitted inhibition curve with a large enough effect; inconclusive = small, poorly fitted or top-dose-only effect, or effect the other way; inactive = flat fitted curve, though single readings scatter.
Each compound was assayed against D(1A) dopamine receptor (Homo sapiens) (UniProt P21728) (assay: HTS Assay for Allosteric Agonists of the Human D1 Dopamine Receptor: Primary Screen for Antagonists (AID 488983; also: nearly all actives have a fitted effect of over 65% in size)). Details: D1 receptor cell assay, antagonist mode, qHTS titration; series mostly up to 41.8 µM; activity change, negative = inhibition: at the top concentration.
Source text: Dopamine receptors (DARs) are involved in the etiology and/or therapy of a number of neuropsychiatric and endocrine disorders. For instance, all receptor-based antiparkinsonian drugs work via stimulating the […] DAR subtype whereas all FDA-approved antipsychotic agents are antagonists of this receptor. […] There are three different types of allosteric modulators that we are seeking, two of which will stimulate or augment receptor signaling, allosteric agonists and potentiators, while the third, allosteric antagonists, will attenuate receptor signaling. The present primary screening assay measures compound agonism by tracking calcium flux in a […], inducible Hek293 Trex D1 cell line.
Freshly passaged cells are plated in 1536 well black, clear bottom plates at a density of 4000 cells/well in 3 ul of complete media containing 1x tetracycline inducer. After an overnight incubation at 30 C in 5% CO2, cells are loaded with 2 ul of the no wash Calcium Assay Kit (ABD Bioquest) and incubated at room temperature for 30 to 90 minutes. A 10 cycle (1 second/cycle) baseline measurement is taken and then the FDSS online 1536 pintool delivers 23 nl of compound library (as well as dopamine controls) to the plate. The plate is measured for kinetically at 1 cycle/sec for 180 seconds and is considered to be the agonist portion of the assay (eg, compounds which activate a positive calcium response during this portion are flagged as potential agonists). Following the 180 second read, 1 ul of an EC80 of dopamine is delivered by an onboard pipette head. Measurements are taken kinetically for an additional 180 seconds.
% is scaled to controls: 0 for no effect and ±100 for the full control effect; potency is read from the fitted curve at half-maximal effect.

D(1A) dopamine receptor (Homo sapiens), sequence (P21728 whole entry, looked up): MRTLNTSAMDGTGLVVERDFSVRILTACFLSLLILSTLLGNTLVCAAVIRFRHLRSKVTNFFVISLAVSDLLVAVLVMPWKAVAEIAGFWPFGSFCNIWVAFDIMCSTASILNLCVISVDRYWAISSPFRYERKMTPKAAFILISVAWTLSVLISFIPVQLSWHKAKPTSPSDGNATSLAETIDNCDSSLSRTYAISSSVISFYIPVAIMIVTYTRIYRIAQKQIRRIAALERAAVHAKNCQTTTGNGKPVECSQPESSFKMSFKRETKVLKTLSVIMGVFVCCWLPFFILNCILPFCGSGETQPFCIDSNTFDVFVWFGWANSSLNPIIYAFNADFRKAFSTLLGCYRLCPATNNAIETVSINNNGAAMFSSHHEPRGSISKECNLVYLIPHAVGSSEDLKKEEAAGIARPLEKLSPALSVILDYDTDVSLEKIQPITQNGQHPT

Row | Compound | Potency | activity change, negative = inhibition [%]
1 | CCCNCC(O)COc1ccccc1C(=O)CCc1ccccc1 (stereo not given) | 10 µM (active) | 
2 | COc1ccc2c(c1)c(CC(=O)O)c(C)n2C(=O)c1ccc(Cl)cc1 |  | -0.41
3 | CN(C)c1nc(N(C)C)nc(N(C)C)n1 |  | -4.23
4 | CCOC(=O)C(C)(C)Oc1ccc(Cl)cc1 |  | -1.63
5 | Cc1cnc(C(=O)NCCc2ccc(S(=O)(=O)NC(=O)NC3CCCCC3)cc2)cn1 |  | -2.96
6 | COc1nc(C)nc(Cl)c1NC1=NCCN1 |  | 9.06
7 | O=C(C1CCCCC1)N1CC(=O)N2CCc3ccccc3C2C1 (stereo not given) |  | 0.409
8 | CS(=O)(=O)Nc1ccc([N+](=O)[O-])cc1Oc1ccccc1 |  | 5.42
9 | COc1ccc2[nH]cc(CCNC(C)=O)c2c1 |  | -6.08
10 | Nc1nnc(-c2cccc(Cl)c2Cl)c(N)n1 |  | 2.69
11 | O=C(c1ccc(F)cc1)C1CCN(CCn2c(=O)[nH]c3ccccc3c2=O)CC1 | 5.62 µM (active) | 
12 | Cn1cnc2c1c(=O)[nH]c(=O)n2C |  | -6.18
13 | O=c1[nH]cc(F)c(=O)[nH]1 |  | 7.87
14 | CC1COc2c(N3CCN(C)CC3)c(F)cc3c(=O)c(C(=O)O)cn1c23 (stereo not given) |  | 3.1
15 | NCCc1cnc[nH]1 |  | 13
16 | CC(C)C(=O)Nc1ccc([N+](=O)[O-])c(C(F)(F)F)c1 |  | -23.4
17 | NC12CC3CC(CC(C3)C1)C2 |  | 7.36
18 | CCOC(=O)c1ncn2c1CN(C)C(=O)c1cc(F)ccc1-2 |  | 9.72
19 | CN(C)CCOC(c1ccccc1)c1ccccc1 |  | -8.97
20 | CC(C)Cc1ccc(C(C)C(=O)O)cc1 (stereo not given) |  | 4.03

Row | Compound | Potency | activity change, negative = inhibition [%]
21 | CN1CCC(=C2c3ccccc3CC(=O)c3sccc32)CC1 | 2 µM (active) | 
22 | COc1cc2c(c(OC)c1OC)-c1ccc(OC)c(=O)cc1[C@@H](NC(C)=O)CC2 |  | 0.131
23 | CC(C)NCC(O)c1ccc(O)c(O)c1 (stereo not given) |  | 12.3
24 | CC(COc1ccccc1)N(CCCl)Cc1ccccc1 (stereo not given) |  | 29.7
25 | COC(=O)Nc1nc2ccc(C(=O)c3cccs3)cc2[nH]1 |  | -6.38
26 | Cc1cn([C@H]2C=C[C@@H](CO)O2)c(=O)[nH]c1=O |  | 11
27 | Cc1ccccc1N1C(=O)c2cc(S(N)(=O)=O)c(Cl)cc2NC1C (stereo not given) |  | -0.648
28 | Cc1cc(C(C)(C)C)cc(C)c1CC1=NCCN1 |  | -5.35
29 | NC(=O)OCC(COC(N)=O)c1ccccc1 |  | 8.49
30 | COc1ccc(C2CNC(=O)C2)cc1OC1CCCC1 (stereo not given) |  | 11.1
31 | Nc1nc2c(ncn2COC(CO)CO)c(=O)[nH]1 |  | 10.7
32 | O=c1c(-c2ccc(O)cc2)coc2cc(O)cc(O)c12 |  | -26.9
33 | CN(C)C(=O)C(CCN1CCC(O)(c2ccc(Cl)cc2)CC1)(c1ccccc1)c1ccccc1 |  | -18.7
34 | COc1ccc(CCN(C)CCCC(C#N)(c2ccc(OC)c(OC)c2)C(C)C)cc1OC (stereo not given) |  | -26
35 | NS(=O)(=O)c1cc2c(cc1Cl)NCNS2(=O)=O |  | 15.3
36 | Clc1ccc2nsnc2c1NC1=NCCN1 |  | -1.42
37 | Cc1ccc(C(=O)Nc2ccc(S(=O)(=O)O)c3cc(S(=O)(=O)O)cc(S(=O)(=O)O)c23)cc1NC(=O)c1cccc(NC(=O)Nc2cccc(C(=O)Nc3cc(C(=O)Nc4ccc(S(=O)(=O)O)c5cc(S(=O)(=O)O)cc(S(=O)(=O)O)c45)ccc3C)c2)c1 |  | 4.04
38 | CC(C(=O)O)c1cccc(C(=O)c2ccccc2)c1 (stereo not given) |  | 2.74
39 | COc1ccccc1OCC(O)CN1CCN(CC(=O)Nc2c(C)cccc2C)CC1 (stereo not given) |  | 1.72
40 | Cn1c(=O)c2[nH]cnc2n(C)c1=O |  | 8.05
